Reference: PMC7862700, “An all-to-all approach to the identification of sequence-specific readers for epigenetic DNA modifications on cytosine”

Experiments:
Test in all cases: DAPPL (digital affinity profiling via proximity ligation, sequencing); 10 mM Tris-HCl pH 7.5, 50 mM NaCl, 1 mM DTT, 4% glycerol, room temperature, 30 min; GST-TFs on glutathione beads, 16-mer random dsDNA library, 0.1% formaldehyde crosslink after washing; high values mean tight binding
[1] = target: T1, FEV (Homo sapiens, UniProt Q99581 1-238); settings: protein: recombinant; tags: N-terminal GST; dsDNA, one strand shown
T1 sequence: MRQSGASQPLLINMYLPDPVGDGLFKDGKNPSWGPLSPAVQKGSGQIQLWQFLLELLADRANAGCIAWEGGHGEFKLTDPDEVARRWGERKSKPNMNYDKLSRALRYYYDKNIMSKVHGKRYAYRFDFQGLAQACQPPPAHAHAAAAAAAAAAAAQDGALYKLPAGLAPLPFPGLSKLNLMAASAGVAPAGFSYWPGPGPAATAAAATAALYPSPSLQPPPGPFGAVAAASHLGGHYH
Outline: (§1)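 Binding signal is given per hexamer as its read frequency for a factor divided by its frequency in the tag-only sample. GST-fused human transcription factors were expressed in yeast, captured on glutathione beads, barcoded with DNA and pooled with that sample, then incubated with 200 nmole of a 16-mer random double-stranded DNA library in Tris/NaCl/DTT/glycerol buffer for 30 min at room temperature. The pools were then washed, crosslinked, proximity-ligated, amplified by PCR and sequenced on an Illumina NextSeq500.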

[2] = target: ETV5 (Homo sapiens, UniProt P41161 1-510); settings: protein: recombinant; tags: N-terminal GST; dsDNA, one strand shown
Outline: as §1

[3] = target: HSF1 (Homo sapiens, UniProt Q00613 1-529); settings: protein: recombinant; tags: N-terminal GST; chain copies: 3; dsDNA, one strand shown
Outline: as §1

[4] = target: T2, SPIC (Homo sapiens, UniProt Q8N5J4 1-248); settings: protein: recombinant; tags: N-terminal GST; dsDNA, one strand shown
T2 sequence: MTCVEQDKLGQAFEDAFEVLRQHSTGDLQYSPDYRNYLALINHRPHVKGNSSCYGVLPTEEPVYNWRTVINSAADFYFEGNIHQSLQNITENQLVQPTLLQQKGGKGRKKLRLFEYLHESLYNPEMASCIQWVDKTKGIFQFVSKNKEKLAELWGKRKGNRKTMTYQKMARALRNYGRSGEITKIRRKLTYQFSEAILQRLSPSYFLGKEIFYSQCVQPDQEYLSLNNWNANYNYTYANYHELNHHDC
Outline: as §1

[5] = target: ELF4 (Homo sapiens, UniProt Q99607 1-663); settings: protein: recombinant; tags: N-terminal GST; dsDNA, one strand shown
Outline: as §1

[6] = target: T3, ELK4 (Homo sapiens, UniProt P28324-2 1-405); settings: protein: recombinant; tags: N-terminal GST; dsDNA, one strand shown
T3 sequence: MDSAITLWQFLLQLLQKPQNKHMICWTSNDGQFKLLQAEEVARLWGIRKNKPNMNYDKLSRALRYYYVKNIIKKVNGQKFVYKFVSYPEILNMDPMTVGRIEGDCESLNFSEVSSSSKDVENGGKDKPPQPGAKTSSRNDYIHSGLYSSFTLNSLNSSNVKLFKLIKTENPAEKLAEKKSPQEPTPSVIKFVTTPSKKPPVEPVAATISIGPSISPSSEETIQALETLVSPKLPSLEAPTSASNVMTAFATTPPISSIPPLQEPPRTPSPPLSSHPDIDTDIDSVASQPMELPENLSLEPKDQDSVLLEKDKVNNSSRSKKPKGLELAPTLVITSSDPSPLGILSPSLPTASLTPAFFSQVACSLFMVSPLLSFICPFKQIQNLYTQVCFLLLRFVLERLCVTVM
Outline: as §1

[7] = target: T4, ETV2 (Homo sapiens, UniProt O00321 1-342); settings: protein: recombinant; tags: N-terminal GST; dsDNA, one strand shown
T4 sequence: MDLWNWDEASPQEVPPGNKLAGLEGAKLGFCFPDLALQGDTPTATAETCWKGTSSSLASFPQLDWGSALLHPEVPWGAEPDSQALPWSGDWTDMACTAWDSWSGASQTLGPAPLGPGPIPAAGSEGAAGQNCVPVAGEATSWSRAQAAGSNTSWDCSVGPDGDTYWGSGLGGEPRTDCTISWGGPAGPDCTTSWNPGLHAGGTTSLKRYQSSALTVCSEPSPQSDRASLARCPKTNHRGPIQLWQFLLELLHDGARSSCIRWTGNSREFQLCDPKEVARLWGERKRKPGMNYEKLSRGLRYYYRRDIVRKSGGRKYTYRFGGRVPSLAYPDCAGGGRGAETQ
Outline: as §1

[8] = target: T5, ELF3 (Homo sapiens, UniProt P78545 1-371); settings: protein: recombinant; tags: N-terminal GST; dsDNA, one strand shown
T5 sequence: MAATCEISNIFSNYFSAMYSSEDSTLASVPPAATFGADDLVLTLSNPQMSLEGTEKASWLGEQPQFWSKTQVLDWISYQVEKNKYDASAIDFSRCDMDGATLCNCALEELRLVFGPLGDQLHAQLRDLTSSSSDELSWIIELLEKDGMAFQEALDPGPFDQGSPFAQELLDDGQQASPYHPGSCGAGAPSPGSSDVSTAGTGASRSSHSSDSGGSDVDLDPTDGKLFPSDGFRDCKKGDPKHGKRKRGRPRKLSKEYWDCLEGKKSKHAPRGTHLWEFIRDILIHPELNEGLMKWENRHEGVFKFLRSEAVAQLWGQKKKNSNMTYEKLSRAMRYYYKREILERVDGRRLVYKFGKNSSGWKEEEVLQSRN
Outline: as §1

[9] = target: CRX (Homo sapiens, UniProt O43186 1-299); settings: protein: recombinant; tags: N-terminal GST; dsDNA, one strand shown
Outline: as §1

[10] = target: ETV1 (Homo sapiens, UniProt P50549 1-477); settings: protein: recombinant; tags: N-terminal GST; dsDNA, one strand shown
Outline: as §1

Chain of ELF4 (Q99607 whole entry): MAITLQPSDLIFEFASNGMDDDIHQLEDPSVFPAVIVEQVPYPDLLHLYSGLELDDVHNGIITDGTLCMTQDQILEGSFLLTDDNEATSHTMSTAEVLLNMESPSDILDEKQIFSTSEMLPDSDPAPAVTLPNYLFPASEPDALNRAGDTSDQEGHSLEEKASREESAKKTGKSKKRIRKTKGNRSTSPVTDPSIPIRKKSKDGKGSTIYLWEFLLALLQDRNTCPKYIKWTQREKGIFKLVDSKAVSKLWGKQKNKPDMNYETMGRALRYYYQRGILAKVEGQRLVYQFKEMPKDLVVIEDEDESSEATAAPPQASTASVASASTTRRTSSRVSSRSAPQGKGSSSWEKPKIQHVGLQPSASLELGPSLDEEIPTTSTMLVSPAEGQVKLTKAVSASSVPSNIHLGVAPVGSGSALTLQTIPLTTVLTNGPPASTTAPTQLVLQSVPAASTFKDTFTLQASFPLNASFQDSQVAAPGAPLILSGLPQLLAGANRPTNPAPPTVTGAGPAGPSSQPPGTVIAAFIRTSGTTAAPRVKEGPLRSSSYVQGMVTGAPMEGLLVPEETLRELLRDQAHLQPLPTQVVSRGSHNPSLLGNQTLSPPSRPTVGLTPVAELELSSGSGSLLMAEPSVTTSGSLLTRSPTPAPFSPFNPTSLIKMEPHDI
Chain of HSF1 (Q00613 whole entry): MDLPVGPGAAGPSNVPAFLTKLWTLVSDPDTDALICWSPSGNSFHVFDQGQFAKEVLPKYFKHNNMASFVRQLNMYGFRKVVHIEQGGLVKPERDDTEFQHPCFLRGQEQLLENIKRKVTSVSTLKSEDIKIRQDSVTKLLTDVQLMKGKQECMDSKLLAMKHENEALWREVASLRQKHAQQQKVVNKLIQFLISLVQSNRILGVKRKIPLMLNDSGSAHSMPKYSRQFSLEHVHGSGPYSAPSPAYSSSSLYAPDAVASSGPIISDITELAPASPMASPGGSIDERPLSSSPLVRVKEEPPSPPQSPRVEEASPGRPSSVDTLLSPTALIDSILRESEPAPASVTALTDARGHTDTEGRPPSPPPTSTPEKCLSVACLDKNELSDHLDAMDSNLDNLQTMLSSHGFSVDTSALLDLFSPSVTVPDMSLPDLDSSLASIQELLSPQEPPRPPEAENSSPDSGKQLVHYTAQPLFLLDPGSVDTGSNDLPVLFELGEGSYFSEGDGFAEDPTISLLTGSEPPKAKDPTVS
Chain of ETV5 (P41161 whole entry): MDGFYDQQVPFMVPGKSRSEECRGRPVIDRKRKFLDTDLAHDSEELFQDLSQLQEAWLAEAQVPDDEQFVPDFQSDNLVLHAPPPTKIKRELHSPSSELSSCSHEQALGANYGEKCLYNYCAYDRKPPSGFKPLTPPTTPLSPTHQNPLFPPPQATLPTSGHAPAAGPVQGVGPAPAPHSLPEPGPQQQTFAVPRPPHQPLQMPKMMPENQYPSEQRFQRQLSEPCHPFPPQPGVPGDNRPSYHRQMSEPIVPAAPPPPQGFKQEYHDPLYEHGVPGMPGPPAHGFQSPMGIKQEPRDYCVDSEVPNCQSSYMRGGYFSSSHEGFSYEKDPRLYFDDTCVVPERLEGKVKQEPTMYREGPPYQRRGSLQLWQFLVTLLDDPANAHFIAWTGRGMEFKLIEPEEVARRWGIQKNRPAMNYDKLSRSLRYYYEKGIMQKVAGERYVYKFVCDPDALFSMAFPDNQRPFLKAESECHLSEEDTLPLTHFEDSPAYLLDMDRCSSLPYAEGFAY
Chain of CRX (O43186 whole entry): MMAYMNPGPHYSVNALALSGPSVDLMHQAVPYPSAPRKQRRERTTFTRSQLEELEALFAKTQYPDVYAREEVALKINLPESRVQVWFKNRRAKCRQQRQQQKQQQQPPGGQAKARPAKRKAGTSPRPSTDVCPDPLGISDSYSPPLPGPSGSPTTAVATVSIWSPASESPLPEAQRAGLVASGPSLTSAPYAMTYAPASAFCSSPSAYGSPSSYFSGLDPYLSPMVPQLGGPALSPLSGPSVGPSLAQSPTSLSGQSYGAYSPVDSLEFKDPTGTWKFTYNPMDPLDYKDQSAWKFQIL
Chain of ETV1 (P50549 whole entry): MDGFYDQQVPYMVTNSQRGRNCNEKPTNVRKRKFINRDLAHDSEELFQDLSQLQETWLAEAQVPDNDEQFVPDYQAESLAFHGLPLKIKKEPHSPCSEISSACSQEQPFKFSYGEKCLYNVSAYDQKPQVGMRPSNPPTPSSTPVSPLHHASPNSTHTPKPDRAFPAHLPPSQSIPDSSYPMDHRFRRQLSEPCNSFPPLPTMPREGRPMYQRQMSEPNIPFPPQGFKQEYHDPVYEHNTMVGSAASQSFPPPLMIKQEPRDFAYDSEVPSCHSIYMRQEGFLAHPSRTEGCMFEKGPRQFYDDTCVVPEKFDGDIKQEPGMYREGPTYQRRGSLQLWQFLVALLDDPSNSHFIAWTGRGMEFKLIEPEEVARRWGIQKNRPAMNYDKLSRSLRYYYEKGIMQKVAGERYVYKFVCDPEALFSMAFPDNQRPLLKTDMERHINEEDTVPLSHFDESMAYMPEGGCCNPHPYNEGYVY

Which binding signal [1] does the source give for ACTTCG here?
Its binding signal is 1.42 fold enrichment (6-mer frequency, TF over GST control).

And the binding signal [2]?
Its binding signal is 1.39 fold enrichment (6-mer frequency, TF over GST control).

What about the binding signal [3] of the same sequence?
Its binding signal is 1.65 fold enrichment (6-mer frequency, TF over GST control).

What about the binding signal [4] of the same sequence?
Its binding signal is 1.55 fold enrichment (6-mer frequency, TF over GST control).

What about the binding signal [5] of the same sequence?
The binding signal was 1.47 fold enrichment (6-mer frequency, TF over GST control).

And the binding signal [6]?
The binding signal was 1.25 fold enrichment (6-mer frequency, TF over GST control).

And the binding signal [7]?
Its binding signal is 1.45 fold enrichment (6-mer frequency, TF over GST control).

What about the binding signal [8] of the same sequence?
Its binding signal is 1.23 fold enrichment (6-mer frequency, TF over GST control).

And the binding signal [9]?
The binding signal was 1.3 fold enrichment (6-mer frequency, TF over GST control).

What about the binding signal [10] of the same sequence?
Its binding signal is 1.46 fold enrichment (6-mer frequency, TF over GST control).
